# IL-1B inflam inh = inhibitors of inflammasome signaling (IL-1 beta secretion) | THP-1 LPS/ATP IL-1B secretion, AlphaLISA, 16 h; stronger effect = lower value | activity change, % at 57.5 µM | AID 743279 | 360,000 compounds, 4.7% hits; in the data active = activity change below about -50%; inconclusive = mostly about -30% to -49%
#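 THP-1 cells pretreated 1 hr with compounds (up to 57.5 uM final), then stimulated with LPS (250 ng/mL final) plus ATP (1.25 mM final); secreted IL-1B measured by AlphaLISA after 16 hr, decreased signal indicating inhibition.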
# TGFb SMAD3 inh = inhibitors of TGF-b signaling; HepG2 CAGA-GFP TGF-b/SMAD3 reporter, GFP fluorescence, 18 h; TGF-beta stimulated, 500 pg/mL final; 410,000 compounds, 1.2% hits; Potency, µM (top dose mostly 46.1 µM), usual class: inhibitors; note: nearly all actives have a fitted effect of over 65% in size
#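 TGF-beta reporter screen: HEPG2 CAGA-GFP, 1% FBS, 500 pg/mL TGF-beta final, 18 h; per-cell GFP summed per well; curves fitted and categorized by class.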
# ASM inhibitor = inhibitors of human secretory acid sphingomyelinase. Potency, µM (doses to about 57.5 µM), usual class: inhibitors. placental ASM, HMU-PC fluorogenic substrate, 60 min. AID 504937. P17405. 340,000 compounds, 0.006% hits
# Target sequence (P17405 47-631 limits assumed): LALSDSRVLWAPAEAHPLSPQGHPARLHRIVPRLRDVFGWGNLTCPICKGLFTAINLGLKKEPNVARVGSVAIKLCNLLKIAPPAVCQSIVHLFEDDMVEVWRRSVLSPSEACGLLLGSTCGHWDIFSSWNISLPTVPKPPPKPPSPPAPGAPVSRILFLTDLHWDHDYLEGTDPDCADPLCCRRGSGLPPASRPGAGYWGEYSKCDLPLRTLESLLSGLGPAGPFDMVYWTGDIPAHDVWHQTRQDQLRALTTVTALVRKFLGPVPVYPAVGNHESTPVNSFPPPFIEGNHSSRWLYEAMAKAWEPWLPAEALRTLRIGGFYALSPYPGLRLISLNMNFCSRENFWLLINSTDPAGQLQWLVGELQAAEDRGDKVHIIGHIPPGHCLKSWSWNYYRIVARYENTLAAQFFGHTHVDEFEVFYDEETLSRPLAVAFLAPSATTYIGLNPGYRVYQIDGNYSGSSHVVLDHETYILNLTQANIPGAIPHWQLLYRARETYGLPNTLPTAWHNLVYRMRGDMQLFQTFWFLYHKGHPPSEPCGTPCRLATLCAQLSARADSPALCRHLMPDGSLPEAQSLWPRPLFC
#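 Steps: dispense placental human ASM, pin compound, wait 10 min at room temperature, add HMU-PC0 substrate at 9 uM final, incubate 60 min at 37 °C, add stop solution raising pH to 10, read fluorescence.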
# TDP1 cell CPT = DT40-hTDP1 cell growth loss with CPT. 420,000 compounds, 12% hits. Potency, µM (highest dose often 46.2 µM), hits mostly inhibitors. chicken DT40 Tdp1-/-;hTDP1 cells + 20 nM CPT, ATP luminescence, 48 h; note: nearly all actives have a fitted effect of over 55% in size
#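 Cell growth measured by CellTiter-Glo luminescence after a minimum 48 h, 37 C compound exposure with 20 nM CPT in Tdp1-knockout DT40 cells stably expressing hTDP1, seeded 400/well; qHTS titration format.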
# HepG2 tox = HepG2 cytotoxicity, counter-screen for TGF-b inhibitors; 410,000 compounds, 0.76% hits; Potency, µM (highest dose often 46.1 µM), actives largely listed as cytotoxic; HepG2 CAGA-GFP viability, ATP luminescence, 18 h; AID 588856
#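 CellTiter-Glo luminescence gave cytotoxicity after 18 hours at 37 degrees C. The cells were HepG2 CAGA-GFP in 1% FBS DMEM, stimulated with 500 pg/mL TGF-beta after compound addition. %Activity was normalised to no-cell wells (complete cell-killing) and DMSO (no toxicity), and curves were fitted and classified.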
# DT40 TDP1 no CPT = qHTS for Inhibitors of human tyrosyl-DNA phosphodiesterase 1 (TDP1): qHTS in cells in absence of CPT; DT40 Tdp1-/- hTDP1 cells, no CPT, ATP luminescence, 48 h; Potency, µM (series often up to 46.2 µM), hits mostly inhibitors; 420,000 compounds, 15% hits; AID 686978, 2013; note: nearly all actives have a fitted effect of over 55% in size
#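 Compound effects on proliferation are scored in DT40 Tdp1-/-;hTDP1 cells in the absence of CPT. ATP levels (CellTiter-Glo luminescence) are recorded after a ≥48 hr, 37 °C incubation.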
# A number is an active result; 0 = inactive; ? = inconclusive; - = not tested or not shown; ! = not confirmed by another sample; [ ] = dose if it differs, or a comment. This is a sample that favours compounds with a hit; in the whole collection about 19% have one here. Unless noted, calls come from the whole dose curve; as a rule, active = well fitted curve in the direction sought with a large enough effect; inconclusive = small, poorly fitted or top-dose-only effect, or another doubt; inactive = no such curve, though single readings can be large; an effect the other way counts as inactive or inconclusive.
SMILES,IL-1B inflam inh,TGFb SMAD3 inh,ASM inhibitor,TDP1 cell CPT,HepG2 tox,DT40 TDP1 no CPT
COc1ccc(-c2nn(-c3ccccc3)cc2/C=N/NC(=S)NC(C)C)cc1OC,?,0,0,23µM,0,18µM
Nc1ccc2nn(-c3ccccc3)nc2c1,0,0,0,0,0,0
Cc1ccc(C(=O)NCC(=O)OC(C)C(=O)Nc2ccc(N(C)C)cc2)s1 (stereo not given),0,?,0,0,0,?
COc1ccc(-c2nn(-c3ccccc3)cc2/C=N/O)cc1OC,0,0,0,?,0,26µM
Cc1cc(=O)oc2cc(OCC(=O)OCC(=O)NCCc3ccccc3)ccc12,0,0,0,0,0,0
Cn1c(=O)c2c(SCc3cccnc3)nc(C3CC3)nc2n(C)c1=O,0,0,0,0,0,?
COc1cc(C(=O)O)c2ccccc2n1,0,0,0,0,0,0
COc1ccc(-c2ccc(CN3C(C(C)C)C(=O)N(Cc4cn(CCC5OCCO5)nn4)CCS3(=O)=O)cc2)cc1OC (stereo not given),0,0,-,0,0,0
COc1ccc(N2CCN(Cc3cc(=O)oc4cc(-c5ccccc5)c(O)cc34)CC2)cc1,0,0,0,5.8µM,0,6.51µM
COc1ccc(SCC(=O)c2cc(C)c(OC(=S)N(C)C)c(C)c2)cc1,0,0,0,20.6µM,0,?
COc1cccc(/C=N/NC(=O)C[n+]2ccccc2)c1O,0,0,0,0,0,0
O=C(NCc1ccc2c(c1)OCO2)c1cc(-c2ccncc2)nc2ccccc12,0,0,0,16µM,0,?
COC(=O)c1ccc(C(=O)NC2CCCc3c2cnn3-c2ccccc2F)nc1 (stereo not given),0,0,0,5.17µM,0,2.91µM
COC(=O)C1=C(N)Oc2cc(C)[nH]c(=O)c2C1c1ccccc1OC (stereo not given),0,0,0,0,0,0
N#CC1(c2ccccc2)CCC(=O)N1Cc1ccccc1 (stereo not given),0,0,0,0,0,?
C/C=C1\NC(=O)[C@H](C)NC(=O)[C@@H](NC(=O)[C@@H](Cc2ccc(O)cc2)NC(=O)[C@@H](NC(=O)/C(C)=C/C)C(C)C)[C@@H](C)OC(=O)[C@H](CCCCc2ccc(O)cc2)NC(=O)[C@@H](CCC(=O)OC)NC1=O,0,0,-,0,0,0
Cc1ccc(C)c(N2CCN(CCCNC(=O)Cn3c(-c4cccs4)cc4ccccc43)CC2)c1,-,12.6µM,-,5.17µM,0,2.91µM
CCc1c(C)c(C#N)c2nc3ccccc3n2c1NCc1ccco1,0,0,0,23.1µM,0,?
Cc1cccc(C)c1NC(=O)C1(C)CN(S(C)(=O)=O)CC(=O)N1Cc1cccs1 (stereo not given),0,-,-,?,-,0
O=C(CCCCCn1c(=O)[nH]c2ccccc2c1=O)NCCc1ccccc1,-,0,-,0.29µM,0,0.46µM
O=C(Nc1ccc2c(c1)OCO2)C1CC(c2cccc(Br)c2)=NO1 (stereo not given),0,0,0,0,0,0
CCCc1nc(NCc2ccccn2)c2nnn(Cc3ccccc3F)c2n1,0,0,0,?,0,?
Cc1ccc2cccc(NC(=S)NC(=O)c3ccccc3)c2n1,0,0,0,18µM,0,?
Cc1cc(Nc2ccccc2)cc(=O)n1C,0,0,0,0,0,0
Cc1sc2ncnc(SCC(=O)NCC3CCCO3)c2c1C (stereo not given),0,0,0,0.26µM,0,5.2µM
SMILES,IL-1B inflam inh,TGFb SMAD3 inh,ASM inhibitor,TDP1 cell CPT,HepG2 tox,DT40 TDP1 no CPT
COc1cccc(NC(=O)N2CCc3nc(NCc4cccc(Oc5ccccc5)c4)ncc3C2)c1,0,?,-,10.3µM,0,20.6µM
CN1CCN(C(=O)CCN2C(=O)/C(=C\c3ccc(Cl)cc3)SC2=S)CC1,0,0,0,18µM,0,?
Cc1nc(Cc2nnc(SCC(=O)N3CCN(c4ccccc4)CC3)o2)cs1,0,0,0,0,0,0
O=C(Cn1c(C(F)(F)F)nc2ccccc21)Nc1ccccc1N1CCOCC1,0,?,0,0,0,0
O=C(c1ccccc1)[C@@H]1[C@@H]2C(=O)N(c3ccc(F)cc3)C(=O)[C@@H]2C2CCCN21 (stereo not given in full),-59,?,0,?,0,?
COCCNc1ncnc2ccc(-c3ccccc3C(F)(F)F)cc12,-,-,-,13µM,-,20.6µM
Cc1ccc(OCC(=O)Nc2ccc3nc(SCC(=O)N4CCCC4)sc3c2)cc1,-,0,-,?,0,21µM
CC(C)c1ccc(NC(=O)C2CCN(C(=O)c3ccc(F)cc3)CC2)cc1,-,?,-,?,0,8.2µM
CN(C)C=Nc1c(C(=O)c2ccccc2)sc2nccc(N(C)C)c12,-54,0,0,0,0,?
CCOC(=O)c1sc(NC(=O)c2c(OC)cccc2OC)nc1C,0,0,0,0,0,0
Cc1nc(Nc2ccc3c(c2)OCCO3)c2oc3ccccc3c2n1,-84,0,0,?,0,21µM
COc1ccc(-n2c(SCCNCCO)nc3sc4c(c3c2=O)CCCC4)cc1,-75,?,0,?,0,?
Cc1cc(/C=C(\C#N)C(=O)Nc2ccc(F)cc2)c(C)n1-c1ccc(N2CCOCC2)c([N+](=O)[O-])c1,0,0,0,8.2µM,0,11.6µM
COc1ccc(NC(=O)c2sc3nc4c(cc3c2N)CN(Cc2ccccc2)CC4)cc1OC,-,0,-,0,0,0
CCCC1=NN2C(=N)/C(=C\c3cc(C)n(-c4cccc(C)c4)c3C)C(=O)N=C2S1,0,0,0,0,3.5µM,0
CCOC(=O)[C@@H]1[C@H]2COc3ccc(Br)cc3[C@@H]2N2C(=O)N(c3ccc(F)cc3)C(=O)[C@]12C,0,0,0,0,0,?
CCc1ccccc1NC(=O)Nc1nnc(N(CC)c2ccccc2)s1,-,?,-,?,0,?
COc1ccc(CNC(=S)N/N=C(\C)c2ccc(OC)cc2)cc1,0,?,0,12µM,0,5.2µM
CCc1cccc(C)c1NC(=O)Cn1nc(C)c2nn(-c3ccc(Cl)cc3)c(C)c2c1=O,-,?,-,16.4µM,0,20.6µM
